High-throughput results: PubChem BioAssay, The Scripps Research Institute Molecular Screening Center
The full list was thinned out, with hits kept by preference.
TTR transcr act = TTR transcription activation, primary screen; SH-SY5Y TTR promoter Gaussia luciferase, luminescence; 100% = recombinant luciferase protein wells; activation, % at 16.7 µM; AID 1117267; 92,000 tested, 1.3% active;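 active means activation above the mean of all tested compounds plus 3 SD, cut at about 9.5% in these data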;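 further: cells exposed to compounds for one day before reading; 0% = median of all test compound wells on the plate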
TTR inh HuH7 = HuH7 TTR transcription inhibition, counter-screen; shares compounds with TTR transcr act; HuH7 TTR promoter-Gaussia luciferase reporter, luminescence; inhibition, % at 16.7 µM; 1,100 tested, 4% active;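 active means average inhibition above the solvent-only control wells' mean plus 3 SD, cut at about 15% in these data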;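 further: 0% = cells with DMSO only and 100% = cells with inhibitor control FD; inhibitors lower well luminescence so higher value means more inhibition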
TTR act confirm = confirmation of human transthyretin transcription activators | AID 1117280 | SHSY5Y TTR promoter Gaussia luciferase, luminescence; 100% = purified Lucia enzyme wells, no cells | shares compounds with TTR transcr act | 1,100 tested, under 10 active | activation, % at 16.7 µM;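 active means mean activation above a set limit taken from the earlier primary screen, cut at about 11% in these data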;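 further: 0% = DMSO-treated cells and 100% = recombinant Lucia luciferase without cells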
* marks the source's active call; other numbers are inactive results.

SMILES	TTR transcr act	others
COc1cccc(NC(=O)CN(C)C(=O)c2cc(S(=O)(=O)NCc3ccccc3)ccc2C)c1	31.9*	TTR inh HuH7=-20.1;TTR act confirm=0.7
NC(=O)c1oc2ccccc2c1NC(=O)c1nc2ccccc2s1	-0.8
CCC(C)NCCCCOc1cc(C)cc(C(C)C)c1 (stereo not given)	-2.0
O=C(CCCCCCCCC(=O)N/N=C/c1ccco1)N/N=C/c1ccco1	0.8
COC(=O)[C@]12C[C@H](CC(=O)NCc3ccc(C)o3)C(=O)N(Cc3ccco3)C1=C[C@H](C1CCCC1)O[C@@H]2C	0.9
CCOc1ccc(NC(=O)CN2CCN(CC(=O)Nc3ccccc3OC)CC2)cc1	-2.3
Nc1nc(-c2ccccc2)cn1/N=C/c1ccccc1	1.0
Cn1c2ccc(F)cc2c2ncn(Cc3ccccn3)c(=O)c21	14.5*	TTR inh HuH7=-14.1;TTR act confirm=-0.8
CCCn1nnc(NC(=O)c2ccc(Br)cc2)n1	-2.6
CC(C)c1ccc(NC2CCCN(C(=O)c3cnc4ccccn4c3=O)C2)cc1 (stereo not given)	0.2
COc1cccc2cc(C(C)N(CCCN3CCOCC3)C(=S)Nc3c(C)cccc3C)oc12 (stereo not given)	0.6
CCCCCNC(=O)c1cc(S(=O)(=O)N2CCCCC2)ccc1F	11.3*	TTR inh HuH7=-9.4;TTR act confirm=0.3
COCCCNC(=O)C[C@H]1C[C@@]2(C(=O)OC)C(=C[C@H](COCc3ccccc3)O[C@@H]2C)N(Cc2ccco2)C1=O	0.5
C[C@H]1CN([C@@H](C)CO)S(=O)(=O)c2ccc(Br)cc2O[C@H]1CN(C)S(=O)(=O)c1ccccc1	-1.2
O=C(C[C@@H]1CC[C@H](NC(=O)Cc2ccccn2)[C@@H](CO)O1)NCCc1ccccc1	-0.9
COc1ccc(C(CC(=O)O)NC(=O)c2cc3cc(Br)ccc3oc2=O)cc1OC (stereo not given)	-2.1
CC(C)[C@@H]1OC(=O)[C@@H]2CCCN2C(=O)[C@H](C)OC(=O)[C@H](C)[C@@H](C(C)C)NC(=O)[C@@H]2CCCN2C(=O)[C@H]([C@H](C)Cc2ccccc2)NC(=O)[C@@H]2CCCN2C(=O)[C@@H](C(C)C)N(C)C1=O	-0.2
O=C(Cc1ccccc1)NCC(=O)OCC(=O)c1ccc(Cl)c([N+](=O)[O-])c1	46.3*	TTR inh HuH7=-1.5;TTR act confirm=-0.5
CCN1CCN(Cc2ccc(NC(=O)c3ccc(C)c(NC(=O)c4cccc5[nH]ccc45)c3)cc2C(F)(F)F)CC1	-1.7
O=S(=O)(N/N=C/c1ccc(OC2CSC2)cc1)c1ccccc1	11.6*	TTR inh HuH7=-19.6;TTR act confirm=-0.7
O=S(=O)(O)c1cc(O)c(N=Nc2ccc(O)cc2O)c2ccccc12	-1.6
CCN(c1cccc(C)c1)S(=O)(=O)c1cc(CN2C(=O)c3cccnc3C2=O)ccc1OC	-1.2
O=C1[C@H]2[C@@H](/C=C/c3ccccc3)N3C(=O)CN(CC4CC4)C(=O)[C@@]3(Cc3ccccc3)[C@H]2C(=O)N1c1ccccc1	-1.1
CCC12CSc3nc(Cl)ccc3N1C(=O)C(=O)N2C (stereo not given)	1.2
CCn1c(=O)cc(OCC(=O)NCCc2ccc(OC)c(OC)c2)c2ccccc21	0.8
SMILES	TTR transcr act	others
C#CCOCCOCCOCCNc1nc(N2CCOCC2)nc(N2CCN(C(=O)[C@H](CC(N)=O)n3cc([C@@H](N)C(C)C)nn3)CC2)n1	-0.6
Cc1ccccc1C(=O)N1CCC[C@H]1C(=O)N1CCC[C@H]1C(=O)NCc1ccccn1	13.7*	TTR inh HuH7=-5.4;TTR act confirm=-0.8
CCN(CC)S(=O)(=O)c1cccc(NC(=O)c2cc(=O)[nH]c3ccccc23)c1	-2.2
CC(C)(C)c1ccc(/C=C(\C#N)C(=O)Nc2ccccn2)cc1	-1.6
C[C@@H]1c2ccccc2N2C[C@H](Cc3ccc(C(=O)c4ccccc4)cc3)C[C@@H]12	1.4
CCCC[C@H]1C2CC(OC(=O)Nc3ccccc3C(F)(F)F)C(C2)[C@H]2CCCCN21 (stereo not given in full)	-1.3
COc1ccc(C2C(C(=O)O)c3ccccc3C(=O)N2Cc2ccco2)cc1 (stereo not given)	-1.0
CC(NC(=O)C(=O)NCC1CCCO1)c1ccccc1 (stereo not given)	-0.7
CCOC(=O)C1(Cc2ccc(OC)cc2)CCN(C(=O)C2CCCO2)CC1 (stereo not given)	2.0
Cc1cccc(NC(=O)CSc2nnc(NC(=O)c3ccco3)s2)c1	11.2*	TTR inh HuH7=-28.7;TTR act confirm=3.1
COc1ccc(CN2C(=O)[C@]3(NCCc4c3[nH]c3ccc(OC)cc43)c3cc(Br)ccc32)cc1	0.2
CCCCN1CN2CCc3ccccc3C2CS1(=O)=O (stereo not given)	3.8
COc1cccc(C(=O)NCc2cccnc2)c1	-1.6
COC(=O)c1ccc[n+](CC(=O)Nc2ccc(OC(F)F)cc2)c1	6.6
CCc1nc2ccc(C(=O)Nc3ccc(NC(C)=O)cc3)cn2c1N(C)CCCc1ccccc1	-1.5
COc1ccc(CN2CCN(S(=O)(=O)c3ccccc3)CC2)c(OC)c1OC	16.7*	TTR inh HuH7=-14.2;TTR act confirm=-0.7
COC(=O)[C@]12C[C@H](CC(=O)N3CCSCC3)C(=O)N(Cc3cccc4ccccc34)C1=C[C@H](C(C)(C)C)O[C@@H]2C	1.1
COc1ccc(/C=N/Nc2ccccc2)cc1Cn1nc(C)c([N+](=O)[O-])c1C	12.9*	TTR inh HuH7=-16.2;TTR act confirm=-0.3
Cc1ccc2nc3n(c(=O)c2c1)-c1cc(Cl)ccc1C(=O)NC3Cc1ccc(O)cc1 (stereo not given)	-1.9
Cc1cc(C(=O)OCC(=O)N2CCOCC2)c(C)n1-c1ccccc1	0.5
O=C(/C=C/[C@H]1O[C@@H](n2cnc3c(NC(=O)c4ccccc4)ncnc32)[C@H](O)[C@@H]1O)NCCc1ccc(F)cc1	20.8*	TTR inh HuH7=-22.2;TTR act confirm=0.4
Cc1ccc(NC(=O)/C(=C/c2cccs2)NC(=O)c2ccco2)cc1	0.3
CC(=O)c1sc(-c2ccccc2)cc1NS(=O)(=O)c1ccc(C)cc1	4.2
COc1ccc(NC(=O)CCNC(=O)c2ccccc2)cc1S(N)(=O)=O	31.5*	TTR inh HuH7=-12.1;TTR act confirm=-0.4
O=C(Nc1ccccc1)Nc1csc2ccccc12	-0.7
SMILES	TTR transcr act	others
O=C(NCCc1ccccc1)[C@@H]1CC=C[C@@H]2CCN(Cc3ccccc3)C(=O)[C@@H]21	-2.3
Cc1cc(N2CCC(C)CC2)nc2ccccc12	-1.2
CCN(C(=O)CSc1nccc(=O)[nH]1)c1cccc2ccccc12	0.1
CCOC(=O)c1ccccc1NC(=O)C=C(C)C	-0.4
O=C(Nc1ccc2oc(-c3ccncc3)nc2c1)c1ccc(Br)o1	10.2*	TTR inh HuH7=-9.6;TTR act confirm=-1.2
CCOC(=O)c1ccc(NC(=O)CSc2nc(=O)n3cccc(C)c3n2)cc1	-2.0
COC(=O)[C@]12C[C@H](CC(=O)NCC3CCCCC3)C(=O)N(Cc3ccc(Cl)cc3Cl)C1=C[C@H](C1CCCC1)O[C@@H]2C	0.4
CC(C)(C)OC(=O)N(Cc1ccccc1)Cc1ccc(OCc2cccc(NC(=O)C3CC3)c2)cc1	-2.5
Cc1ccnc2nc(C(=O)Nc3ccc(N4CCOCC4)cc3)nn12	0.7
O=C(c1ccco1)N1CCN(C(=O)C2CC2)CC1	-1.4
CCN(CC)C(=O)C1=C(C)N(Cc2ccc(OC)cc2)C(=O)C(CC(=O)NCc2cccc3ccccc23)C1 (stereo not given)	2.5
CC(C)[C@H](NC(=O)c1ccco1)C(=O)OCC(=O)Nc1cccc(F)c1	-0.3
O=C1/C(=C/c2ccncc2)CCC/C1=C\c1ccncc1	-6.0
COc1cc(C(=O)NC(C)c2cccc3ccccc23)cc(OC)c1OC (stereo not given)	18.4*	TTR inh HuH7=-35.2;TTR act confirm=0.0
Cc1ccccc1-c1cc2c(c3c1ccn3C)C1CCC2O1 (stereo not given)	-0.7
CCCCN1C(=O)C(CC(=O)NCc2ccco2)CC(C(=O)N(C(C)C)C(C)C)=C1C (stereo not given)	-2.1
O=[N+]([O-])c1cc(Cl)ccc1-c1nc(-c2ccncc2)no1	10.3*	TTR inh HuH7=-3.3;TTR act confirm=0.1
O=C(Cc1ccccc1)N1O[C@H]2C=C[C@@H]1C2	1.1
COc1ccc(CNC2CCC23CCC(C)CC3)cc1 (stereo not given)	3.3
COc1ccc(-n2cc(-c3ccc(OC(F)F)cc3)[n+]3c2CCCCC3)cc1	-0.5
CCc1ccccc1NC(=O)[C@@H]1CCCN1S(=O)(=O)c1cccc2cccnc12	0.9
